Test results: PubChem BioAssay (NCATS)
Inconclusive results are not listed. Calls of active or inactive are those of the source. Unless noted, the call rests on the fitted dose curve; in most records, active means well fitted curve in the direction sought with a large enough effect; inconclusive means small, poorly fitted or top-dose-only effect, or another doubt; inactive means no such curve, though single readings can be large; an effect the other way counts as inactive or inconclusive.

Assays:
[1] = target: Thioredoxin reductase 1, cytoplasmic (Rattus norvegicus) (UniProt O89049); assay: qHTS Assay for Inhibitors of Mammalian Selenoprotein Thioredoxin Reductase 1 (TrxR1) (AID 488773); conditions: Potency: inhibition;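 further: drop in NADPH fluorescence over an 8 min run after selenite addition; series mostly up to about 57 µM; on the % scale 0 is the no-effect control and ±100 the full control effect; nearly all actives have a fitted effect of over 40% in size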
Sequence of Thioredoxin reductase 1, cytoplasmic (Rattus norvegicus) (O89049 whole entry, looked up): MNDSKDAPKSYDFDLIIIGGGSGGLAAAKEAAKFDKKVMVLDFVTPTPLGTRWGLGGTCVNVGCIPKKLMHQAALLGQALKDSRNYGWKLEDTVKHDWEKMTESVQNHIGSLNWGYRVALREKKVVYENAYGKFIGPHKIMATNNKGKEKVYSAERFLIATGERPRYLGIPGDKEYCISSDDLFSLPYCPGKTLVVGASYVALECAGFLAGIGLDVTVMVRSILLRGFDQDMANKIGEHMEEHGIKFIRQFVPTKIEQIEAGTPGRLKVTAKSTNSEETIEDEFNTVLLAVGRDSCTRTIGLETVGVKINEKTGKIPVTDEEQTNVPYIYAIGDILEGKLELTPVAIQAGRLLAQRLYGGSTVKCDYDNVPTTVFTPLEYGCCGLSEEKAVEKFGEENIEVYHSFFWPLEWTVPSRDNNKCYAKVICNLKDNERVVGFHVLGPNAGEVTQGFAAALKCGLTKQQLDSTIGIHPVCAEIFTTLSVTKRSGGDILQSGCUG
Method in brief: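 Inhibition is scored from the loss of NADPH fluorescence between first and last reads of an 8-min kinetic run. Selenite (400 uM) was the substrate, added after 15 min compound preincubation at room temperature.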

[2] = target: Methanococcus maripaludis chaperonin (MmCpn) (UniProt Q6LX38); assay: High-Throughput Screening for Modulators of Cytosolic Chaperonin Activity: MmCpn Primary Screen (AID 488978);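 further: 50 nM MmCpn enzyme hydrolysing 30 µM ATP at 37 °C; 0% is about no effect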
Sequence of Methanococcus maripaludis chaperonin (MmCpn) (Q6LX38 1-543): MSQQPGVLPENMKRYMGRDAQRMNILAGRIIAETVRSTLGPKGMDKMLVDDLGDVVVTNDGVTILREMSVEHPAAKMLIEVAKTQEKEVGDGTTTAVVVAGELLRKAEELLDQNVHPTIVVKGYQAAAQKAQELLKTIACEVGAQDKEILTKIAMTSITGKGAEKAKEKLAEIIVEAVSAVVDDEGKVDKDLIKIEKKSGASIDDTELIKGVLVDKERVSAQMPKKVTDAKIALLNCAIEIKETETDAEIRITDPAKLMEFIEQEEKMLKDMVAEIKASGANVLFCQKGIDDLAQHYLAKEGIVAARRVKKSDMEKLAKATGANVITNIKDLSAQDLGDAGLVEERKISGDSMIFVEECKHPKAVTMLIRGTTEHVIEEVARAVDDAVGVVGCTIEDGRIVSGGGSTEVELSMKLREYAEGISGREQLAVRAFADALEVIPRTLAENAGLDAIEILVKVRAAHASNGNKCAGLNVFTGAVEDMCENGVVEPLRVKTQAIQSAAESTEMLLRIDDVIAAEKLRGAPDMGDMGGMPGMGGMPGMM
Method in brief: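 Steps: chaperonin 50 nM final; add compound, 5 min RT; start with ATP, 30 uM final; hold 10 min at 37C; add ADP Transcreener HTRF reagent, 5 min; read ex 320, em 590 and 665 nm.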

[3] = target: Thyrotropin receptor (Homo sapiens) (UniProt P16473); assay: qHTS Assay for Antagonists of the Thyroid Stimulating Hormone Receptor (AID 488980); further: series mostly up to about 58 µM; 0% is about no effect
Sequence of Thyrotropin receptor (Homo sapiens) (P16473 whole entry, looked up): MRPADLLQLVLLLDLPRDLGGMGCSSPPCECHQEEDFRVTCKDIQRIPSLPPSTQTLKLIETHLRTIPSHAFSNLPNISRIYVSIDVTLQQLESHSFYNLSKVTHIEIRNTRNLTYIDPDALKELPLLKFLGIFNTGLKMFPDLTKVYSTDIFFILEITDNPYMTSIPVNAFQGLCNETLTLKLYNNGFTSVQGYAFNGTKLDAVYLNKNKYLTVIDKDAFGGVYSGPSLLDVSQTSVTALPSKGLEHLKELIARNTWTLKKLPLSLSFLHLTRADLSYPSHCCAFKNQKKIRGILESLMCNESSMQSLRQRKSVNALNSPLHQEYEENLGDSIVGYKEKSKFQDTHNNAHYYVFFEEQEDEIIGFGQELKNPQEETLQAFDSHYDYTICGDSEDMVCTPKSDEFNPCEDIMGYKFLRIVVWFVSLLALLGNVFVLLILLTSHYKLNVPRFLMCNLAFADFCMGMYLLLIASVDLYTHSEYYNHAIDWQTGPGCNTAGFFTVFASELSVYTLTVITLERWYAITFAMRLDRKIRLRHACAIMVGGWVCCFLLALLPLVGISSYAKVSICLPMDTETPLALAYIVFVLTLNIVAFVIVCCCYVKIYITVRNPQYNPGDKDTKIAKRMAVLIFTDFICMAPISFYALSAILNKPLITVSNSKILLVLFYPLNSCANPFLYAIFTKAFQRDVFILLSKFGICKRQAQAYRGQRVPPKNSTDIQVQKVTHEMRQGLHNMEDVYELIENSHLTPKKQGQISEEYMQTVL
Method in brief: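 Readout is cAMP by HTRF competition between cellular cAMP and cAMP-d2 for a cryptate-labelled antibody. Antagonism was assessed in TSHR-transfected HEK293 cells stimulated with 4 nM TSH (EC80, final) in the presence of RO 20-1724.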

[4] = target: D(1A) dopamine receptor (Homo sapiens) (UniProt P21728); assay: HTS Assay for Allosteric Agonists of the Human D1 Dopamine Receptor: Primary Screen for Agonists (AID 488981); further: 0% is about no effect
Sequence of D(1A) dopamine receptor (Homo sapiens) (P21728 whole entry, looked up): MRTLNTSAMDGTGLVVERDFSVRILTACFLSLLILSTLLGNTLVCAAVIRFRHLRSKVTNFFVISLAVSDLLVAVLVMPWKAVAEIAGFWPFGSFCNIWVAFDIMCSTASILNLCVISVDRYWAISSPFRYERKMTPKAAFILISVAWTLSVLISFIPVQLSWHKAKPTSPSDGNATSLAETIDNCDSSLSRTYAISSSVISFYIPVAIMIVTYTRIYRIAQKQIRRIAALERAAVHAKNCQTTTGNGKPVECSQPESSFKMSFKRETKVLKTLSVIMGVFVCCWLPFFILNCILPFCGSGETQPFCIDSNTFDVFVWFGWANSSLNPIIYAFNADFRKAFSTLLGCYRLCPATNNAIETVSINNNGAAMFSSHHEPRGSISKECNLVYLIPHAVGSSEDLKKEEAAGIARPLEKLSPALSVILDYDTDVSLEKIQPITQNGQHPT
Method in brief: (§1)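 Tetracycline-induced HEK293 T-REx cells force-coupled to calcium signalling were incubated overnight at 30 C and dye-loaded at room temperature. Calcium flux over 180 s after compound addition flagged agonists; a further 180 s read after EC20 dopamine flagged potentiators.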

[5] = target: D(1A) dopamine receptor (Homo sapiens) (UniProt P21728); assay: HTS Assay for Allosteric Agonists of the Human D1 Dopamine Receptor: Primary Screen for Potentiators (AID 488982); further: 0% is about no effect
Method in brief: as §1

[6] = Validation screen for small molecules that induce genotoxicity in human embryonic kidney (HEK293T) cells expressing luciferase-tagged ELG1 (AID 493106); further: 0% is about no effect
Method in brief: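 ELG1-luciferase reporter readout (ONE-Glo, 30 min, room temperature) after 16 hr compound treatment at 37 °C of HEK293T cells at 2,000 per well. Rising luminescence flags genotoxic stress.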

[7] = target: ATPase family AAA domain-containing protein 5 (Homo sapiens) (UniProt Q96QE3); assay: Validation screen for small molecules that inhibit ELG1-dependent DNA repair in human embryonic kidney (HEK293T) cells expressing luciferase-tagged ELG1 (AID 493107); further: nearly all actives have a fitted effect of over 70% in size; further: potency means the concentration at half of the fitted maximal effect
Method in brief: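 Luciferase read-out, ONE-Glo, 30 min at room temperature, follows 16 h co-exposure at 37 C of compound and the DNA-damaging agent 5-fluorouridine. Cells: HEK293T with ELG1-luciferase fusion, 2,000 per well, DMSO as vehicle.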

[8] = Nrf2 qHTS screen for inhibitors: Validation (AID 493153; active means well fitted inhibition curve with a large enough effect in the main read-out, with a control signal flat, not every such curve was filed as active; further: potency means the concentration at half of the fitted maximal effect); conditions: Potency: luciferase luminescence; viability change: measured here: cytotoxicity max response
Method in brief: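 Concentration-response on A549 ARE_Fluc reporter cells exposed 18-24 h at 37 C, 5% CO2. Cytotoxicity read first by CellTiter-Fluor fluorescence (Ex 405/Em 525), then Nrf2 inhibition by BugLite luminescence after 15 min.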

[9] = qHTS for Inhibitors of Cell Surface uPA Generation: Validation Assay (AID 493164);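 further: RAW 264.7 macrophage cells exposed to compound for 18 h; 0% is about no effect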
Method in brief: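 ATP-Lite luminescence read-out: ATP remains high when uPA activity-dependent LF translocation into the cytoplasm is blocked. RAW 264.7 cells, 18 h compound exposure at 37 C; 7-point titration, 2.45 nM to 38.3 uM final.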

[10] = target: Peptidyl-prolyl cis-trans isomerase NIMA-interacting 1 (Homo sapiens) (UniProt Q13526); assay: qHTS Validation Assay to Find Inhibitors of Pin1 (AID 504536; active means well fitted inhibition curve with a large enough effect in the polarisation, with a control signal flat, not every such curve was filed as active; the % refers to the polarisation;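 further: 0% = full Pin1 enzyme wells and -100% = no-enzyme wells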)
Sequence of Peptidyl-prolyl cis-trans isomerase NIMA-interacting 1 (Homo sapiens) (Q13526 whole entry, looked up): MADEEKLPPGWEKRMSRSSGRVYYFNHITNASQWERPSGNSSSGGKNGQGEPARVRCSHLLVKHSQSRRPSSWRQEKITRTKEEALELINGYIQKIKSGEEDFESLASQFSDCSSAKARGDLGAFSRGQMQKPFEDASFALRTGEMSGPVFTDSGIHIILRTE
Method in brief: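 Fluorescence polarization competition: compounds (titration) displace HiFluor-488-labeled Pin1-1b peptide from Pin1 (0.3 uM final) in pH 7.5 HEPES buffer with DTT, 10 min at room temperature; %Activity normalized to no-enzyme wells, curves fitted.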

[11] = target: Phosphoglycerate kinase, glycosomal (Trypanosoma brucei brucei) (UniProt P07378); assay: qHTS Validation Assay to Find Inhibitors of Phosphoglycerate Kinase (AID 504547);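 further: control wells lack PGK and mark full inhibition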
Method in brief: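 In TEA buffer (100mM, pH 7.6) containing 5mM MgCl2 and 0.01% Tween-20, the GAPDH-coupled PGK reaction proceeded for 60 minutes at room temperature before a single luminescence reading using Kinase-Glo Plus.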

[12] = target: Flap endonuclease 1 (Homo sapiens) (UniProt P39748); assay: qHTS Validation Assay for the Inhibitors of Human Flap endonuclease 1 (FEN1) (AID 488816); further: on the % scale 0 is the no-effect control and ±100 the full control effect
Sequence of Flap endonuclease 1 (Homo sapiens) (P39748 whole entry, looked up): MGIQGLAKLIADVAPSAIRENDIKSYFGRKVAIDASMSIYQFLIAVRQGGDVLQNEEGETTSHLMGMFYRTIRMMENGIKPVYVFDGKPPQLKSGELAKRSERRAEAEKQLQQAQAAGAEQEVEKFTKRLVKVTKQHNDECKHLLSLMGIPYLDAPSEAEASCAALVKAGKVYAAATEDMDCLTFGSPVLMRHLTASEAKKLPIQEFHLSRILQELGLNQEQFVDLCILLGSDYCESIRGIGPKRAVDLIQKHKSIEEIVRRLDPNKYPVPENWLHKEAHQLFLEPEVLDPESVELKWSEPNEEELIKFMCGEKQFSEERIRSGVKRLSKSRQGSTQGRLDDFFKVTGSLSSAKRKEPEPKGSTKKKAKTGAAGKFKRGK
Method in brief: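 Steps: add FEN1 (10 nM reagent) or buffer only; pin compounds; hold 15 min at room temperature; start with substrate, 50 nM final; read at 0 and 15 min; correct, normalize and fit a four-parameter Hill curve.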

[13] = target: D(1A) dopamine receptor (Homo sapiens) (UniProt P21728); assay: HTS Assay for Allosteric Agonists of the Human D1 Dopamine Receptor: Primary Screen for Antagonists (AID 488983);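 further: calcium flux response to an EC80 dopamine challenge measured with no-wash dye; nearly all actives have a fitted effect of over 65% in size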; further: potency means the concentration at half of the fitted maximal effect
Method in brief: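 Calcium-flux read-out in inducible HEK293 T-REx cells expressing D1, dye-loaded 30–90 min at room temperature. Kinetic reads: 180 s after compound (agonist phase), then 180 s after an EC80 dopamine challenge.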

[14] = target: Galactokinase (Homo sapiens) (UniProt P51570); assay: qHTS Validation Assay for Inhibitors of Human Galactokinase (GALK) (AID 493189); further: 0% is about no effect
Sequence of Galactokinase (Homo sapiens) (P51570 whole entry, looked up): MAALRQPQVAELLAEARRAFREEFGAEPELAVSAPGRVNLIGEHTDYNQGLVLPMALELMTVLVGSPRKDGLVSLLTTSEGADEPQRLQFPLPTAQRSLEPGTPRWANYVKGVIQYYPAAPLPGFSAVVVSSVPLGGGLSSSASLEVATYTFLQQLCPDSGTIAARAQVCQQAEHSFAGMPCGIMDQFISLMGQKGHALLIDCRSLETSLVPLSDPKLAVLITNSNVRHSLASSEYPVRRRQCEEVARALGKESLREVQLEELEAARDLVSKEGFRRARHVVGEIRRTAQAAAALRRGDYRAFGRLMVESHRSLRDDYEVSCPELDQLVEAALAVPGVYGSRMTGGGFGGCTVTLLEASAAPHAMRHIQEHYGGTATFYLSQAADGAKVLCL
Method in brief: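 5 nM GALK / 100 uM galactose / 35 uM ATP, 20 mM HEPES pH8.0, 5 mM MgCl2, 60 mM NaCl, 1 mM DTT, 0.01% BSA (final). RT 1 h; Kinase-Glo Plus luminescence.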

[15] = target: M-phase phosphoprotein 8 (Homo sapiens) (UniProt Q99549); assay: qHTS Validation Assay for Inhibitors for MPP8 Chromodomain Interactions with Methylated Histone Tails (AID 488949);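 further: 50 nM MPP8 with 50 nM peptide preformed then compounds added for 30 min; AlphaScreen signal from MPP8 chromodomain bound to biotinylated H3K9me3 peptide; top concentration of the series differs between compounds; on the % scale 0 is the no-effect control and ±100 the full control effect; nearly all actives have a fitted effect of over 55% in size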
Sequence of M-phase phosphoprotein 8 (Homo sapiens) (Q99549 whole entry, looked up): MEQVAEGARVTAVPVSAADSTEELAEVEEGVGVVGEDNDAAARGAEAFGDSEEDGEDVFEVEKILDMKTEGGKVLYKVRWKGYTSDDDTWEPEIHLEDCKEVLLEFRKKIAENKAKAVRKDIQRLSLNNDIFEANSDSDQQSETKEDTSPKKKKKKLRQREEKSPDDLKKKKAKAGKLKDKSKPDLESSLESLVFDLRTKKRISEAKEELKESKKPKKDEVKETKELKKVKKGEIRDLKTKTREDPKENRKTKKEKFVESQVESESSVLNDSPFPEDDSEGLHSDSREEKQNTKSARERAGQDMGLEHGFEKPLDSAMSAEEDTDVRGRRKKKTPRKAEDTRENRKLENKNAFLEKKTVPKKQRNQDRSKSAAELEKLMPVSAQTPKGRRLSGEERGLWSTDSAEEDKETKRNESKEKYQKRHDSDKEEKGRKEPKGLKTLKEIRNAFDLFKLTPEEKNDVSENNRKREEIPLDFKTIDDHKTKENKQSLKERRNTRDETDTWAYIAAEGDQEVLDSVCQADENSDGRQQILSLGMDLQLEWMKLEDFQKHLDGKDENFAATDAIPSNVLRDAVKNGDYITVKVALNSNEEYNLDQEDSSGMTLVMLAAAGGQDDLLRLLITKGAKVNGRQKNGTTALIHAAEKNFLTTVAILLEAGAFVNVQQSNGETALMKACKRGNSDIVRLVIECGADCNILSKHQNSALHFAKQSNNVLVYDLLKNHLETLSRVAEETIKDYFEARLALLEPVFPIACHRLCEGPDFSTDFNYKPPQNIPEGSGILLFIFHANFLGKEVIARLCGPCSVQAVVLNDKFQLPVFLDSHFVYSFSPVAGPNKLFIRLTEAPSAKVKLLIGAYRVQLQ
Method in brief: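 50 nM MPP8 + 50 nM b-H3K9me3 peptide, PBS pH 7.4/0.01% Tween-20, 30 min RT; + cpd 30 min RT; + AlphaScreen donor/Ni-chelate acceptor beads 10 ug/mL final, 30 min dark; luminescence read.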

[16] = target: Chromobox protein homolog 1 (Homo sapiens) (UniProt P83916); assay: qHTS Validation Assay for Inhibitors of HP1-beta Chromodomain Interactions with Methylated Histone Tails (AID 488953);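 further: loss of AlphaScreen luminescence from HP1-beta binding biotinylated H3K9me3 peptide; series mostly up to about 110 µM; on the % scale 0 is the no-effect control and ±100 the full control effect; nearly all actives have a fitted effect of over 50% in size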
Sequence of Chromobox protein homolog 1 (Homo sapiens) (P83916 whole entry, looked up): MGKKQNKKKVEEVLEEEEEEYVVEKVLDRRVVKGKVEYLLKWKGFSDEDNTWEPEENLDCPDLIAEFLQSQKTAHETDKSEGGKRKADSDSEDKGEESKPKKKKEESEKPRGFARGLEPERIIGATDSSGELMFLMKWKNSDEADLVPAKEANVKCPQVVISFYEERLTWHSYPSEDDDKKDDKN
Method in brief: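 AlphaScreen proximity signal from streptavidin donor and nickel chelate acceptor beads (final 10 ug/mL) after 30 min dark incubation. Compounds had 30 min at room temperature with preformed complex of 50 nM HP1-beta and 50 nM b-H3(1-18)K9me3 in PBS pH 7.4 with 0.01% Tween-20.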

[17] = target: ATP-dependent 6-phosphofructokinase (Trypanosoma brucei brucei) (UniProt O15648); assay: qHTS Assay to Find Inhibitors of T. brucei phosphofructokinase: hit validation (AID 492961);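 further: luminescence reports ADP formed as PFK phosphorylates fructose-6-phosphate with ATP; series mostly up to about 51 µM; on the % scale 0 is the no-effect control and ±100 the full control effect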
Method in brief: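 PFK 1.25 nM, F6P 0.5 mM, ATP 0.1 mM, MgCl2 5 mM, 0.1 M TEA pH 8.0, Tween20 0.01%, BSA 0.1%; 45 min RT. ADP-Glo two-step detection, luminescence. qHTS titration; curve fitting with curve-class categorization.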

[18] = Validation screen for small molecules that induce DNA re-replication in SW480 colon adenocarcinoma cells (AID 504364); further: 0% is about no effect
Method in brief: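 Image-based DNA content read-out: Hoechst stain 40 min, total nuclear fluorescence intensity (ex 405 nm, em 500-530 nm) after 48 h compound exposure of 250 SW480 cells/well at 37 C, 5% CO2, versus DMSO vehicle.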

[19] = target: Transient receptor potential cation channel subfamily V member 1 (Homo sapiens) (UniProt Q8NER1); assay: HTS Assay for Compounds that Act as Enhancers of the Vanilloid Receptor 1 (AID 488979); further: 0% is about no effect
Method in brief: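 TRPV1-expressing cells loaded with Fluo-8 calcium dye; compounds added and calcium influx read kinetically for 3 min (agonist phase), then capsaicin at EC20 added and read 2 min more for enhancement. Fluorescence ex 480/em 520 nm.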

[20] = target: Thyrotropin-releasing hormone receptor (Homo sapiens) (UniProt P34981); assay: qHTS for Small Molecule Agonists and Allosteric Enhancers of Human TRH Receptor: Validation Screen for Agonists (AID 493127;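 active means calcium activation more than 3 SD above the typical response in the agonist read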;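 further: intracellular calcium rise by fluo-8 fluorescence before TRH EC20 addition; 0% is about no effect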); conditions: TRH receptor agonist cell assay; at 2 µM; stronger effect = higher value
Sequence of Thyrotropin-releasing hormone receptor (Homo sapiens) (P34981 whole entry, looked up): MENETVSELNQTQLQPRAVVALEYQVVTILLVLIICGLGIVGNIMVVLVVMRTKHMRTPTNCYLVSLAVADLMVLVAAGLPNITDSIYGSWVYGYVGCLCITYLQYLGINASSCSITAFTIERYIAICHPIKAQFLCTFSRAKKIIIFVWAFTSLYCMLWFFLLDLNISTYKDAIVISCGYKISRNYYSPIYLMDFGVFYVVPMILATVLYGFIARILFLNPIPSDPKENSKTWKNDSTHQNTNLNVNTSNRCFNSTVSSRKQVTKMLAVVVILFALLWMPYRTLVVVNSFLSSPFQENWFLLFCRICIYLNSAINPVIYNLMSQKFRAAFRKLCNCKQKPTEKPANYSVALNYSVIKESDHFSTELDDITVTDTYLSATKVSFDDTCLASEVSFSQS
Method in brief: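 Compound-evoked intracellular calcium release in fluo-8-loaded TRHR cells, read kinetically on FDSS (Ex 480/Em 530, 1 s/cycle) after 23 nL pintool transfer. Agonist phase preceded 10 nM TRH EC20 addition.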

CNCCCN1c2ccccc2CCc2ccccc21
inactive: Potency [1] | outcome [2] | outcome [3] | Potency [4] | Potency [5] | Potency [6] | Potency [7] | Potency [8] | outcome [9] | outcome [10] | outcome [11]
-3.92%: viability change [8]

CN(C)C(=O)Oc1ccc[n+](C)c1
-10.4%: viability change [8]
inactive: Potency [1] | Potency [12] | outcome [3] | Potency [4] | Potency [5] | Potency [13] | Potency [6] | Potency [8] | outcome [9] | outcome [14] | outcome [10] | outcome [11]

COc1ccc([C@@H]2Sc3ccccc3N(CCN(C)C)C(=O)[C@@H]2OC(C)=O)cc1
inactive: Potency [15] | Potency [16] | outcome [2] | outcome [3] | Potency [4] | Potency [13] | outcome [17] | Potency [6] | Potency [7] | outcome [9] | outcome [18] | outcome [10] | outcome [11]

COC(=O)C1=C(C)NC(C)=C(C(=O)OCCN(C)Cc2ccccc2)C1c1cccc([N+](=O)[O-])c1 (stereo not given)
active: Potency [13] 7.08 µM | Potency [7] 16.4 µM
inactive: Potency [1] | outcome [19] | outcome [3] | Potency [4] | Potency [5] | Potency [6] | activation [20] -4.56% | outcome [9] | outcome [14] | outcome [11]

C[C@]12CCC(=O)C=C1CC[C@@H]1[C@@H]2C(=O)C[C@@]2(C)[C@H]1CC[C@]2(O)C(=O)CO
8.98%: viability change [8]
inactive: Potency [12] | Potency [15] | outcome [19] | outcome [3] | Potency [4] | Potency [5] | Potency [13] | Potency [6] | activation [20] -0.125% | Potency [8] | outcome [9] | outcome [14] | outcome [18] | outcome [10] | outcome [11]

CC[N+](C)(C)c1cccc(O)c1
inactive: Potency [15] | Potency [16] | outcome [2] | outcome [19] | outcome [3] | Potency [4] | Potency [5] | Potency [13] | Potency [7] | Potency [8] | outcome [9] | outcome [14] | outcome [18] | outcome [10] | outcome [11]
0.744%: viability change [8]

C[C@]12C=CC(=O)C=C1CC[C@H]1[C@@H]3C[C@@H](O)[C@](O)(C(=O)CO)[C@@]3(C)C[C@H](O)[C@@]12F
inactive: Potency [12] | Potency [15] | Potency [16] | outcome [2] | outcome [19] | outcome [3] | Potency [4] | Potency [5] | Potency [13] | Potency [7] | outcome [9] | outcome [14] | outcome [18] | outcome [10] | outcome [11]
-4.26%: viability change [8]
active: Potency [8] 0.082 µM

CN1C[C@H](C(=O)N[C@]2(C)O[C@@]3(O)[C@@H]4CCCN4C(=O)[C@H](Cc4ccccc4)N3C2=O)C[C@@H]2c3cccc4[nH]cc(c34)C[C@H]21
-1.86%: viability change [8]
inactive: Potency [1] | Potency [12] | outcome [2] | Potency [4] | Potency [6] | Potency [8] | outcome [9] | outcome [10] | outcome [11]

c1cnc(N2CCN(Cc3ccc4c(c3)OCO4)CC2)nc1
inactive: Potency [1] | Potency [15] | Potency [16] | outcome [19] | outcome [3] | Potency [4] | Potency [5] | Potency [13] | Potency [7] | activation [20] -3.31% | Potency [8] | outcome [9] | outcome [18] | outcome [11]
2.39%: viability change [8]

CCN(CC)CC(=O)Nc1c(C)cccc1C
-7.11%: viability change [8]
inactive: Potency [1] | Potency [12] | Potency [16] | outcome [2] | outcome [3] | Potency [4] | Potency [13] | Potency [6] | Potency [7] | Potency [8] | outcome [9] | outcome [14] | outcome [18] | outcome [10] | outcome [11]

CCOC(=O)C1=C(C)NC(C)=C(C(=O)OC)C1c1cccc(Cl)c1Cl (stereo not given)
inactive: Potency [1] | Potency [15] | Potency [16] | outcome [2] | outcome [3] | Potency [4] | Potency [13] | Potency [6] | Potency [8] | outcome [9] | outcome [14] | outcome [18] | outcome [10] | outcome [11]
-3.98%: viability change [8]
